Data on 11 molecules can be found in PubChem BioAssay.

Calls of active or inactive are those of the source. No rule for the calls is given here.

This experiment can be described thus: inhibitors of hydroxyurea-induced Chk1 phosphorylation, primary screen, imaging, HeLa, phospho-Chk1 antibody, percent positive cells (AID 1186). The following applies: hydroxyurea-induced phospho-Chk1 immunofluorescence imaging, higher = more signal.
As to `C=CCN1C(=O)[C@@]2(O[C@@H](CCO)[C@H]([Si](C)(C)c3ccc(OC)cc3)[C@H]2C)c2cc(NC(=O)[C@H](C)O)ccc21`, the z-score was -0.455 (inactive).
The value for `COC(=O)[C@@]1(Cc2ccc(OC)cc2)[C@H]2c3cc(C(=O)N4CCCC4)n(CCF)c3C[C@H]2CN1C(=O)c1ccccc1` was 0.128 (inactive).
As for `O=C1N(Cc2ccccc2)c2ccccc2[C@H]2OC(c3ccc(OCCCO)cc3)=N[C@@]12CCS(=O)(=O)c1ccccc1`, the z-score was -0.103 (inactive).
For the molecule `CC(=O)NCCCC[C@@H]1NC(=O)[C@@H]2C[C@H](C(=O)NCCCC[N+](C)(C)C)[C@H](c3cccc(OCCO)c3)N2C1=O`, the z-score is -0.349 (inactive).
As for `COCCCNC(=O)[C@@]1(Cc2ccccc2I)c2ccccc2C(=O)N(Cc2ccccc2Cl)[C@H]1c1ccc(CO)cc1`, the z-score is -0.152 (inactive).
To `COCCCNC(=O)[C@@]1(Cc2ccccc2CN=[N+]=[N-])N=C(c2ccc(OCCCO)cc2)O[C@H]1c1ccccc1N=[N+]=[N-]` belongs -0.498 (inactive).
Turning to `NCCCCCCNC(=O)[C@H]1C[C@H]2C(=O)N3CCC[C@H]3C(=O)N2[C@H]1c1ccc(O)cc1`, the z-score is -0.0342 (inactive).
`C=C(/C(=C/C[C@@H](OC(=O)c1ccncc1)c1cccc(OCCO)c1)c1cc(C(=O)OC)ccc1OC)C(C)C`: the z-score was -0.185 (inactive).
To `CN1C(=O)C2C=CC(C(O)COCc3ccccc3)N(Nc3ccccc3)C2C1=O` (stereo unspecified) belongs 0.466 (inactive); to `C=C[C@@H](O)[C@H]1CC(c2ccccc2)=NO1`, -0.386 (inactive).
As to `COC(=O)[C@@]1(Cc2ccc(OC)cc2)[C@H]2c3cc(C(=O)N(C)C)n(CCF)c3C[C@H]2CN1C(=O)c1ccccc1`, the z-score was 0.326 (inactive).
